For part of these data: Entries with a potency or affinity are not part of this list.

Assay [1] has as its system Staphylococcus aureus. Description: Antibacterial activity against Staphylococcus aureus MRSA ATCC 43300 (CO-ADD:GP_020); MIC in CAMBH media using NBS plates, by Resazurin F(560/590). It is filed as functional. As to conditions: Concentration 20 uM, ASSAY_TEST Inhibition of Bacterial Growth, detection method Resazurin, Fluorescence (ex560/em590), MEDIA CAMHB, plate type 384well, CORNING #3640, time 18 hr. (In general: The colour change of resazurin is a common sign of viable cells or microbes.)

Assay [2] has as its system Acinetobacter baumannii. The assay is described as follows: Antibacterial activity against Acinetobacter baumannii ATCC 19606 (CO-ADD:GN_034); MIC in CAMBH media using NBS plates, by Resazurin F(560/590). Type of assay: functional. The conditions noted are these: Concentration 20 uM, ASSAY_TEST Inhibition of Bacterial Growth, detection method Resazurin, Fluorescence (ex560/em590), MEDIA CAMHB, plate type 384well, CORNING #3640, time 18 hr.

The subject of assay [3] is Escherichia coli. The assay is described as follows: Antibacterial activity against Escherichia coli ATCC 25922 (CO-ADD:GN_001); MIC in CAMBH media using NBS plates, by Resazurin F(560/590). Type of assay: functional. The conditions noted are these: Concentration 20 uM, ASSAY_TEST Inhibition of Bacterial Growth, detection method Resazurin, Fluorescence (ex560/em590), MEDIA CAMHB, plate type 384well, CORNING #3640, time 18 hr.

Assay [4] relates to Klebsiella pneumoniae. As to conditions: Concentration 20 uM; ASSAY_TEST Inhibition of Bacterial Growth; detection method Absorption (OD600); MEDIA CAMHB; plate type 384well; NBS; CORNING #3640; time 18 hr.
Assay [5] deals with Candida albicans. The conditions noted are these: 20 µM.
Assay [6] relates to Cryptococcus neoformans. The conditions noted are these: Concentration 20 uM; ASSAY_TEST Inhibition of Fungal Growth; detection method Resazurin; Absorption (OD600-OD570); plate type 384well; NBS; CORNING #3640.

In the case of `N#Cc1cnn(-c2cccc(Cl)c2)c1-n1cccc1`, the Inhibition – broadly, the change of the read-out against control, counted positive when it falls – in assay [1] was 7.59%; in assay [2], -21.29%; in assay [3], 14.62%; in assay [4], 3.39%; in assay [5], 9.39%; in assay [6] it was -16.73%.

Consider `O=C(O)/C(Cc1c[nH]nn1)=N\O`, for which the Inhibition in assay [1] was -3.12%; in assay [2] it was -10.75%; in assay [3] it was 6.44%; in assay [4], 7.49%; in assay [5] it was 2.24%; in assay [6] it was -5.01%.

`CC(C)CNC(=O)/C=C\C(=O)O`: the Inhibition is -0.87% in assay [1]; -6.9% in assay [2]; -14.17% in assay [3]; 9.3% in assay [4]; 3.69% in assay [5]; 32.61% in assay [6].

Take `c1ccc2cc(OCCOCCOc3ccc4ccccc4c3)ccc2c1`: the Inhibition in assay [1] was 11.38%; in assay [2], 0.36%; in assay [3] it was 5.4%; in assay [4], 11.21%; in assay [5], 5.37%; in assay [6], -6.02%.

As to `CCCCCc1cc(O)nc(S)n1`, the Inhibition in assay [1] was 5.4%; in assay [2], -7.23%; in assay [3], 3.05%; in assay [4] it was 2.8%; in assay [5], 1.05%; in assay [6], -4.11%.

With `COc1ccc(/N=N/c2ccc(N)nc2N)cc1`, the Inhibition in assay [1] is 0.3%; in assay [2], -8.88%; in assay [3], 5.08%; in assay [4] it was 7.55%; in assay [5] it was 4.94%; in assay [6] it was -6.06%.

As for `CC(=O)CC(=O)Nc1ccc2ccccc2c1`, the Inhibition in assay [1] is -8%; in assay [2], 10.6%; in assay [3], 5.41%; in assay [4], 9.32%; in assay [5], 7.43%; in assay [6] it was -13.72%.

With `CC12CCC(/C(=N/c3ccc(/N=C4\C(=O)C5(C)CCC4C5(C)C)cc3)C1=O)C2(C)C`, the Inhibition in assay [1] was -7.11%; in assay [2], -9.62%; in assay [3], 14.23%; in assay [4] it was 11.61%; in assay [5], 0.19%; in assay [6], -4.9%.

In the case of `COc1ccc2c(=O)cc(-c3cccnc3)oc2c1OC`, the Inhibition in assay [1] is 4.17%; in assay [2], 8.21%; in assay [3] it was 2.42%; in assay [4] it was 26.45%; in assay [5] it was 9.13%; in assay [6], -11.85%.

Consider `CCOC(=O)Nc1c2ccccc2nc2ccccc12`, for which the Inhibition in assay [1] is 6.28%; in assay [2], -11.12%; in assay [3] it was 4.72%; in assay [4], 16.5%; in assay [5] it was 2.36%; in assay [6], -13.98%.

On to `Cc1cc(=O)c2c(o1)C(=O)c1occc1C2=O`, for which the Inhibition is -16.99% in assay [1]; -9.35% in assay [2]; -16.26% in assay [3]; 2.36% in assay [4]; 7.04% in assay [5]; 24.84% in assay [6].

On to `O=C1c2cc([N+](=O)[O-])ccc2-c2cc(Br)c(NC(=NO)C(F)(F)F)cc21`, for which the Inhibition in assay [1] was 19.28%; in assay [2], -25.99%; in assay [3] it was 18.87%; in assay [4], 6.86%; in assay [5], -4.85%; in assay [6], -6.6%.

As to `N#Cc1ncc(Cl)c2ccccc12`, the Inhibition in assay [1] was -8.29%; in assay [2], -4.37%; in assay [3], -2.85%; in assay [4] it was 7.91%; in assay [5], 0.23%; in assay [6], -7.62%.

With `Cc1c(CCO)c(=O)n2n1CCCC2`, the Inhibition is -14.7% in assay [1]; -6.34% in assay [2]; -10.48% in assay [3]; 7.18% in assay [4]; -0.03% in assay [5]; 3.75% in assay [6].

As to `O=S(=O)(Oc1ccc(Cl)cc1)c1cccc2cccnc12`, the Inhibition in assay [1] is 11.37%; in assay [2], -12.19%; in assay [3], 8.94%; in assay [4], 7.96%; in assay [5], -1.21%; in assay [6], -3.12%.

Turning to `Cn1c(=O)c2c(nc(N3CCCCC3)n2C)n(C)c1=O`, the Inhibition in assay [1] is 9.93%; in assay [2], 4.85%; in assay [3], 2.17%; in assay [4] it was 8.3%; in assay [5], 4.05%; in assay [6], -7.82%.

As for `C1=Cc2ccccc2Nc2ccccc21` [IMINOSTILBENE], the Inhibition was -1.85% in assay [1]; -14.24% in assay [2]; 12.01% in assay [3]; 3.59% in assay [4]; 3.51% in assay [5]; -15.72% in assay [6].

On to `Cn1ncc2c(Nc3ccc([N+](=O)[O-])cc3)nc(Cl)nc21`, for which the Inhibition in assay [1] is -16.06%; in assay [2], 3.27%; in assay [3], -14.4%; in assay [4] it was -8.72%; in assay [5] it was -1.97%; in assay [6], -3.09%.

Consider `CCOC(=O)c1[nH]c(CO)c(C(=O)OCC)c1C`, for which the Inhibition in assay [1] is 12.97%; in assay [2], 11.05%; in assay [3], 2.06%; in assay [4], 19.54%; in assay [5] it was 9.36%; in assay [6], -4.6%.

Consider `Cc1cccnc1NC(=O)c1csnn1`, for which the Inhibition in assay [1] is 5.73%; in assay [2], -12.69%; in assay [3] it was 4.7%; in assay [4], 9.01%; in assay [5], -1.09%; in assay [6], -4.1%.

As to `CCCCn1cnc2c(S)nc(N)nc21`, the Inhibition in assay [1] was 6.68%; in assay [2], -8.46%; in assay [3], -1.37%; in assay [4], 7.23%; in assay [5], 1.37%; in assay [6], -12.06%.

`O=C(Cn1nnc(N2CCCCC2)n1)N/N=C/c1ccccc1O`: the Inhibition in assay [1] is 17.81%; in assay [2], 3.41%; in assay [3] it was 7.77%; in assay [4] it was 2.1%; in assay [5], -0.19%; in assay [6] it was -9.12%.

As to `CSc1ccc(NC(=O)Nc2cc(C)ccn2)cc1`, the Inhibition in assay [1] was 4.66%; in assay [2], -16.85%; in assay [3] it was 9.5%; in assay [4], 13.34%; in assay [5], 0.13%; in assay [6], -8.58%.

For `COc1ccc(/C(C#N)=C/c2cccnc2)cc1`, the Inhibition was 17.02% in assay [1]; -13.68% in assay [2]; 11.08% in assay [3]; 6.19% in assay [4]; 11.3% in assay [5]; -16.52% in assay [6].

With `CC1=C2C3OC(=O)C(C)C3CCC2(C)C=C(Cl)C1=O` (stereo not given), the Inhibition in assay [1] is -4.99%; in assay [2] it was -5.14%; in assay [3], -9.28%; in assay [4], 10.19%; in assay [5], 1.04%; in assay [6], -2.81%.
